Compounds with a hit are over-represented: about 3.7% of the library has one in this group of screens.
PfHsp90 set2 = growth inhibition of PfHsp90-expressing yeast, primary screen, antimalarial PfHsp90 inhibitor project, S. cerevisiae, BacTiter-Glo luminescence, single point, set 2. BacTiter-Glo ATP, 48 h; yeast lacking PDR1 and PDR3 efflux regulators. inhibition, % at 9.4 µM. 310,000 compounds, 0.32% hits. AID 504621, 2011;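 active = every replicate shows inhibition above about 80%, whatever the replicate mean, limit read from the data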;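 note: 0% = DMSO neutral controls and 100% = 20 µM radicicol positive controls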
tim10-1 inh = growth inhibitors of tim10-1 mutant yeast, primary screen, luminescence, uHTS | S. cerevisiae tim10-1 ts strain growth, BacTiter-Glo, 24 h | inhibition, % at 20 µM | 330,000 compounds, 2.2% hits;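 active = inhibition of at least 40%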;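 note: mutant grown at 25 °C; 0% = DMSO wells with yeast and 100% = wells holding no yeast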
TIM10 inh = growth inhibitors of isogenic TIM10 control yeast, primary screen, counter-screen for tim10-1 yeast inhibitor project, luminescence, uHTS; S. cerevisiae TIM10 strain growth, BacTiter-Glo luminescence, 24 h; inhibition, % at 10 µM; 330,000 compounds, 1.4% hits;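 active = inhibition of 40% or more at the single tested concentration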;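 note: wild-type TIM10 isogenic control strain grown at permissive 25 °C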
NALP3 yeast inh = NALP3 inflammasome inhibitors in reconstituted yeast, primary screen, luminescence, uHTS. inhibition, % at 10 µM. Yeast reconstituted NLRP3/ASC/caspase-1, beta-gal luminescence, 24 h. 330,000 compounds, 0.39% hits;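 active = inhibition of 50% or more; inactive = inhibition below 50%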;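 note: plate controls were induced DMSO wells for no effect and uninduced yeast grown without galactose for full effect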
tim23-1 inh = growth inhibitors of tim23-1 mutant yeast, primary screen, luminescence, uHTS | S. cerevisiae tim23-1 growth, BacTiter-Glo luminescence, 24 h | inhibition, % at 20 µM | 330,000 compounds, 1.3% hits;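 active = growth inhibition of the mutant yeast at or above 50%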;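 note: temperature-sensitive mutant grown at 25 °C; plate controls were DMSO-treated mutant yeast for no effect and medium wells lacking yeast for full effect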
tim10-1 confirm = growth inhibitors of tim10-1 mutant yeast, confirmation, single concentration, luminescence, S. cerevisiae. shares compounds with tim10-1 inh. S. cerevisiae tim10-1 ts strain growth, BacTiter-Glo, 24 h. inhibition, % at 20 µM. 7,400 compounds, 56% hits. AID 463213, 2010;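 active = inhibition of yeast growth at or above a set limit in either of two repeat tests at 20 µM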;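 note: tim10-1 mutant grown at permissive 25 °C to find synthetic lethal compounds; 0% = DMSO yeast wells and 100% = medium wells without yeast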
An asterisk follows results filed as active; x = not tested or not shown.

SMILES | PfHsp90 set2 | tim10-1 inh | TIM10 inh | NALP3 yeast inh | tim23-1 inh | tim10-1 confirm
NC(=O)CSc1nnc2n(N)c(=O)c3ccccc3n12 | -4.3 | 6.7 | -16.0 | 6.5 | 2.7 | x
CCCOc1ccccc1NC(=O)/C=C/C(N)=O | -11.5 | 61.7* | 36.6 | 33.3 | 31.8 | 55.5*
CCN(CC)c1ccc(-c2nnc(SCC(=O)Nc3ccccc3C#N)n2-c2ccccc2)cc1 | 1.0 | 42.5* | 20.2 | 9.5 | 29.8 | 19.9
Cc1ccccc1-c1n[nH]c(=S)n1Cc1ccccc1 | 2.3 | 40.1* | 25.8 | 1.7 | 5.3 | 16.4
CCNC(=O)C1CC(=O)N(c2ccc(Br)cc2)C1 (stereo not given) | 13.2 | -18.4 | -4.5 | 9.0 | -2.6 | x
S=C(c1ccc(N2CCCC2)c(Br)c1)N1CCCCC1 | 7.9 | 44.6* | 17.7 | 24.6 | 28.9 | 21.0
O=C(c1noc2c1CCc1ccccc1-2)N1CCCc2ccccc21 | -3.2 | 41.7* | 2.1 | 17.3 | 40.3 | 24.5
O=C(C1CCN(c2nc(-c3ccccc3)nc3c2CCC3)CC1)N1CCCC1 | 8.0 | 21.7 | 7.9 | 20.0 | 19.0 | x
Cc1cc(C=O)c(C)c2c1[nH]c1ccccc12 | -99.4 | x | x | x | x | x
COc1cccc(CNC(=O)CCCn2nc(C)c3c(C)n(-c4ccc(C)cc4)nc3c2=O)c1OC | -3.0 | 44.9* | 16.2 | -3.2 | 32.3 | 13.5
CCc1cc2cc3c(cc2nc1SCC(=O)N1CCN(C(=O)c2ccco2)CC1)OCO3 | 3.1 | 21.2 | 1.2 | 13.6 | 32.8 | x
O=C(CCN1C(=O)S/C(=C\c2ccccc2)C1=O)N1CCOCC1 | -13.7 | 52.4* | 25.4 | -9.0 | 1.6 | 30.6
COc1ccc(CC(=O)NCCc2ccc(Cl)cc2Cl)cc1 | -13.7 | 40.3* | -20.9 | 6.3 | 27.5 | 17.4
CNC(=O)c1ccsc1NC(=O)c1ccc(Cl)s1 | -9.4 | 43.7* | 21.1 | 13.5 | 49.1 | 31.9*
COc1ccc(C(NC(=O)C(C)C)c2ccc3cccnc3c2O)cc1 (stereo not given) | 60.5 | 3.7 | -46.2 | 7.8 | 38.3 | x
O=C(CN1C(=O)S/C(=C\c2ccc(Cl)cc2)C1=O)NNC(=O)c1ccccc1O | -6.0 | x | x | x | x | x
Cc1cc2ncn(/N=C/c3ccc(-c4ccccc4)o3)c2cc1C | x | 46.5* | 30.2 | -1.9 | -10.1 | 16.7
COc1ccc(CNC(=O)C(OC(=O)c2nsc(Cl)c2Cl)C(C)C)cc1 (stereo not given) | -39.7 | 2.4 | 10.5 | 20.1 | 36.8 | x
CN1CCN(C2Cc3cc(Cl)ccc3Sc3cc(F)ccc32)CC1 (stereo not given) | -16.2 | 14.5 | 32.1 | 34.9 | 9.9 | x
CCCc1cc(C(=O)Nc2ccc(C#N)cc2)no1 | -31.9 | 4.1 | 25.7 | 10.6 | 31.3 | x
COc1ccc2[nH]c3c(c2c1)CCN1C(=O)C(CC(=O)NCCCn2ccnc2)C[C@H](C(=O)N2CCOCC2)[C@@]31C (stereo not given in full) | -0.1 | -7.6 | -7.9 | x | 21.4 | x
O=C(NC(=S)NCc1ccc2c(c1)OCO2)c1ccccc1 | -65.1 | 45.1* | 34.9 | 11.5 | 49.6 | 24.6
Cc1ccc(C([O-])=C(C(=S)NCc2ccccc2)[n+]2cccc(CO)c2)cc1[N+](=O)[O-] | -29.4 | x | x | x | x | x
O=C1N/C(=C/c2ccc(N3CCOCC3)o2)C(=O)N1c1cccc(Cl)c1 | -20.5 | 43.1* | 3.6 | 36.5 | 18.2 | 35.6*
N#Cc1ccc[n+](CC(=O)c2ccc(NC(=O)c3ccccc3)cc2)c1 | 23.7 | 7.1 | -17.1 | 8.4 | 3.3 | x
SMILES | PfHsp90 set2 | tim10-1 inh | TIM10 inh | NALP3 yeast inh | tim23-1 inh | tim10-1 confirm
CS(=O)(=O)c1ccccc1C(=O)Nc1ccc(S(=O)(=O)N2CCCC2)cc1 | x | 11.2 | -0.8 | 0.9 | 9.0 | x
Fc1ccc(-c2cnc3n2CCCCC3)cc1 | -1.7 | -1.5 | 7.3 | -3.2 | 5.8 | x
CC1CCN(C(=S)c2cn(Cc3cccc(F)c3)c3ccccc23)CC1 | -17.5 | 40.6* | 34.4 | 4.8 | 11.0 | 20.2
Cc1ccc(S(=O)(=O)c2nc(S(C)(=O)=O)sc2N2CCCCC2C)cc1 (stereo not given) | -79.6 | 41.6* | 37.4 | -96.1 | 43.0 | 42.7*
CC(=O)N(\C=C/C=C/C=C1\Sc2ccccc2C1=O)c1ccccc1 | -3.3 | 40.8* | 32.6 | 26.0 | 29.3 | 46.5*
Cc1ccc(CNc2ncnc3c2cnn3C2CCCCO2)cc1 (stereo not given) | 6.1 | x | x | x | x | x
